The campaign covered roughly 48,000 compounds. About 13,000 (27%) showed an effect of 50% or more. The list shows a part of the results.
System: Wolbachia pipientis
Assay: Anti-Wolbachia Cell-Based Screen
Assay type: functional
Parameters: scale not given: in the data most compounds retested in dose-response had high values
Settings: 5 µM

| Structure (SMILES) | Percent Effect |
| --- | --- |
| Cc1nc(CN2CCCC2c2noc(C(C)C)n2)oc1C (stereo unspecified) | 98.12% |
| Cc1ccc(C)c(CN2CCCn3nc(CNS(C)(=O)=O)cc3C2)c1 | -10.08% |
| O=C(CN1CCCC(c2ncc[nH]2)C1)NCC(F)(F)F (stereo unspecified) | -4.538% |
| CC(=O)Nc1nc(C(=O)N2CCCCC2Cn2cc(C)cn2)cs1 (stereo unspecified) | 67.59% |
| CC(O)C1CCN(C(=O)Nc2nc(-c3ccccc3)ns2)CC1 (stereo unspecified) | -6.98% |
| CCc1cnc(N2C[C@@H]3[C@@H](C(=O)NCC(C)C)CCS(=O)(=O)[C@@H]3C2)nc1 | -5.453% |
| Cc1ccc(-c2nnc(CN3CCOC(Cn4cccn4)C3)o2)cc1 (stereo unspecified) | -8.169% |
| Cc1ncc(-c2ccnc(N3CCN(C)CC3)n2)c(-c2cccnc2)n1 | -5.726% |
| Cc1ncnc2c1CCN(Cc1ccccn1)CC2.O=C(O)C(F)(F)F.O=C(O)C(F)(F)F | -3.635% |
| Cn1c(CN2CCCCC2)nnc1C1CCN(c2nccc(N)n2)CC1 | -10.02% |
| Cc1nc(C2CCN(C[C@H](C)CO)CC2)cc(N2CCOCC2)n1 | 2.667% |
| COC[C@@H]1CC[C@H]2[C@H](CCN2S(=O)(=O)c2cccc(C)c2)O1 | 4.659% |
| O=C(Nc1ccccc1)C1CN(Cc2nccs2)CC12CCOCC2 (stereo unspecified) | -7.197% |
| Cc1nc2ccccc2nc1NCc1nnc2n1CCC2 | -17.33% |
| CC(NC(=O)NCCN1CCCCCC1=O)c1nncn1C (stereo unspecified) | -0.9457% |
| CC(C)c1nccn1CCCNC(=O)c1ccc(N(C)C)nc1 | -4.813% |
| O=C1NCC(c2ccc(F)cc2)Cc2[nH]c(CCN3CCCC3)nc21 (stereo unspecified) | 95.37% |
| c1cc2c(cc1-c1noc3c1CN(C1CCSCC1)CC3)OCO2 | -0.3794% |
| CCCS(=O)(=O)N1C[C@@H]2CC[C@H](C1)N(Cc1cscn1)C2=O | -56.87% |
| c1ccc(-c2nccc(N3CCc4c(ncn4C4CC4)C3)n2)cc1 | -6.711% |
| CC1(C)OCC(CNC(=O)c2cnn(-c3ccc(Cl)cc3)c2N)O1 (stereo unspecified) | -2.312% |
| Cc1ccc(NCc2cncc3c2CCN(C(=O)C2CC=CC2)C3)nn1.Cl | 36.84% |
| CN1CCN(C(=O)c2ncn3c2CNS(=O)(=O)c2ccccc2-3)CC1 | 3.453% |
| Cc1occc1C(=O)N1CCOCC2(CCN(Cc3nccs3)C2)C1.O=C(O)C(F)(F)F (stereo unspecified) | -1.117% |
| CN(Cc1cccnc1)Cc1cncc2c1CCN(c1ccccn1)C2.Cl.Cl.Cl | 98.43% |
| CCNc1ncc(C2CC(=O)Nc3c2cnn3Cc2ccncc2)cn1 (stereo unspecified) | 0.3044% |

| Structure (SMILES) | Percent Effect |
| --- | --- |
| CCC[C@H]1CN(CCS(C)(=O)=O)C[C@@H]1NC(=O)c1ccccn1 | 20.97% |
| CC(Cc1cn(CCc2n[nH]c(=O)[nH]2)nn1)c1ccccc1 (stereo unspecified) | 124.9% |
| O=C(Nc1ccc2occc2c1)N1CCCC(O)(CO)CC1 (stereo unspecified) | -15.39% |
| Cc1ccc(C)c2c(O)cc(CNCC(N)=O)nc12 | -7.963% |
| CC(=O)N1CCC(Nc2cccc(OC(F)F)c2C)CC1 | -10.39% |
| COC(C)c1cccc(NCc2cccc(O)c2)c1 (stereo unspecified) | 1.439% |
| O=C(Cn1nc2ccccc2n1)N1CCCC(O)(CN2CCCC2)C1 (stereo unspecified) | -26.39% |
| CN(C)c1ncnc2c1CCN(C(=O)c1sccc1S(N)(=O)=O)C2 | -19.94% |
| CCC[C@H]1CN(c2nc(CO)cs2)C[C@@H]1NC(=O)C1CCC1 | 94.3% |
| CC(C)NC(=O)C1CN(Cc2ccsc2)Cc2ccnn2C1.O=C(O)C(F)(F)F.O=C(O)C(F)(F)F (stereo unspecified) | 1.409% |
| CCN1C(=O)C2(CCOCC2)c2cc(NC(=O)COC)ccc21 | 1.52% |
| O=C(O)C1(n2ccnc2)CCN(Cc2ccc3occc3c2)CC1 | -4.381% |
| Cc1nccc(CC2COCCN(c3cnccn3)C2)n1 (stereo unspecified) | 114.6% |
| CC(C)OC(=O)CCNC(=O)Nc1cccc2ncccc12 | -2.669% |
| Cc1nccc(-c2cccc(NCC(=O)N3CCNC3=O)c2)n1 | 6.599% |
| CCOc1ccccc1-c1cc(N)[nH]n1.Cl | 107% |
| CCc1nc(C2CCCN2C(=O)c2ncoc2CC)no1 (stereo unspecified) | 6.406% |
| CCN(CCC(=O)OC)C(=O)c1cc(F)cc2[nH]cnc12 | -3.962% |
| Cc1ccc(NC(=O)Nc2cnc(N3CCN(C)CC3)nc2)c(Cl)c1 | -7.625% |
| CCc1oc(C(=O)N(C)Cc2ccncc2)cc1CN(CC)CC | 110.2% |
| O=C(c1ccc[nH]1)N1CCc2ccc(S(=O)(=O)N3CCOCC3)cc2C1 | 99.23% |
| COc1ccc(CN2C[C@@H](CN(C)C)[C@@H](CO)C2)cc1OC | 17.76% |
| COCCc1noc(C2CCN(S(=O)(=O)c3cccs3)CC2)n1 | -5.417% |
| Fc1cccc(CN2CCC(c3noc(-c4cnccn4)n3)CC2)c1F | 134.1% |
| CC(=O)NCc1ccc(C(=O)N2CCCc3c(F)ccc(C)c32)cc1 | -14.03% |
| COCc1noc(-c2nn(-c3ccccc3F)c3c2CCC3)n1 | -4.596% |

| Structure (SMILES) | Percent Effect |
| --- | --- |
| O=C(O)C(F)(F)F.O=C(O)C(F)(F)F.c1cncc(COCc2nnc3n2CCN(Cc2ccoc2)C3)c1 | 7.608% |
| CC(C)c1cc(C(=O)N2CCCC(c3cc(=O)nc4n3CCC4)C2)no1 (stereo unspecified) | 118.8% |
| Cc1ccc(CN(C)Cc2cc(C3CC3)[nH]n2)c(O)n1 | 7.171% |
| CCCc1cc(CNC(=O)C2CCOc3ccccc3C2)on1 (stereo unspecified) | 6.963% |
| CCN(C(=O)c1nc2c(s1)CCCN2S(C)(=O)=O)C(C)C | 111.8% |
| Cc1cc(S(=O)(=O)N2CCC(S(C)(=O)=O)CC2)ccc1F | -10.45% |
| CS(=O)(=O)N1CCO[C@@H]2CN(Cc3ccc(F)cc3)CC[C@@H]2C1.O=C(O)C(F)(F)F | -0.3298% |
| Cc1cnnn1Cc1nnn2c1CN(Cc1ccccn1)CCC2.O=C(O)C(F)(F)F | -8.238% |
| CN1CCCC1c1cccc(Cc2ccccc2F)n1 (stereo unspecified) | -8.343% |
| Cc1noc(C)c1CN1CCO[C@H]2CN(Cc3cccc(F)c3)C[C@H]21.O=C(O)C(F)(F)F.O=C(O)C(F)(F)F | 84.77% |
| CCN1CCN(S(=O)(=O)N2CCc3ccccc3C2)[C@H]2CS(=O)(=O)C[C@H]21 | -15.22% |
| O=C(CC1CC1)N[C@@H]1CN(Cc2ccco2)C[C@@H]2CCCO[C@@H]21.O=C(O)C(F)(F)F | -7.613% |
| CCOC(=O)C1(Cc2cccc(OC)c2)CCN(Cc2ccon2)CC1 | 2.808% |
| CNc1nc(N2CCN(C3CCCCC3)C(CCO)C2)nc2c1CCC2 (stereo unspecified) | 13.4% |
| NC(=O)CC1CCCN(c2cncc(OCc3ccccc3)n2)C1 (stereo unspecified) | 95.75% |
| CC1CCN(CCNC(=O)C2CCN(S(N)(=O)=O)CC2)CC1 | -8.736% |
| Cc1ccc(NCCNC(=O)c2cc(CC(C)C)n[nH]2)nn1 | 121% |
| O=C(CC1CCc2ccccc21)NCCSc1ccccn1 (stereo unspecified) | -6.128% |
| CNC(=O)Cc1ccccc1NC(=O)NCc1ccc(SC)cc1 | -2.376% |
| Cc1cccc(CN2CCc3onc(CO)c3C2)n1.O=C(O)C(F)(F)F | 107.8% |
| CCOC(=O)N1C[C@H]2CC[C@@H]1CN(Cc1ccccc1)C2 | -18.44% |
| CCN1CCCC(c2c(-c3ccccc3)ncn2CCCO)C1 (stereo unspecified) | -4.818% |
| Cc1cccc2c(CCNS(=O)(=O)C3CCOC3)c[nH]c12 (stereo unspecified) | 14.98% |
| Cc1ccc(C(C(=O)NCCN2CCCCCC2)N(C)C)cc1 (stereo unspecified) | -4.058% |
| CC(C)NC(=O)CN(C)C1CCN(c2ccc(C#N)cn2)CC1 | -9.804% |
| Cc1ccc(C(F)(F)F)cc1NCC(=O)Nc1c(C)nn(C)c1C | 5.729% |

| Structure (SMILES) | Percent Effect |
| --- | --- |
| Cn1cnnc1SCc1cc2c(cc1Cl)OCO2 | 116.9% |
| CC(c1cccc(O)c1)N(C)S(N)(=O)=O (stereo unspecified) | 16.66% |
| CCN1Cc2c(C(=O)NC)ncn2-c2ccccc2S1(=O)=O | -8.627% |
| O=C(NCc1nnc2n1CCCCC2)N1CCc2ccccc2C1 | 97.78% |
| C[C@@H]1CN(Cc2c[nH]c(CC3CCCC3)n2)CC[C@]1(C)O | 8.823% |
| CN(C)C(=O)c1cc(-c2ccccc2)[nH]n1 | 125.1% |
| O=C(c1ccco1)N1CCO[C@@H]2CN(c3ncc(F)cn3)CC[C@@H]2C1 | -7.545% |
| CC(=O)N1[C@H](Cn2cncn2)C[C@@H]2CN(S(C)(=O)=O)CC[C@@H]21 | -6.775% |
| CCN1CCCC(c2c(-c3ccccc3)ncn2CCc2c[nH]cn2)C1 (stereo unspecified) | -19.27% |
| O=C(c1ccncc1)N1CCCC1c1nc(O)cc(-c2ccccn2)n1 (stereo unspecified) | 134.3% |
| O=C(CCCc1nc(C2CC2)no1)N1CCCC(c2ccn[nH]2)C1 (stereo unspecified) | -3.493% |
| Cc1noc(C)c1CN(C)CC1CCCN1c1cccnn1 (stereo unspecified) | -0.05919% |
| CCc1ccc(CN2C[C@@H](C(=O)O)[C@H](c3ccccc3OC)C2)o1 | -18.6% |
| CC(=O)Nc1ccc(OCc2noc(C(=O)N3CCCC3)n2)cc1 | 120.5% |
| CNc1nc(C(=O)N2CCC3(CCCN(CCOC)C3=O)C2)cs1 (stereo unspecified) | -30.8% |
| O=C(NCC1CC1)[C@@H]1CC[C@@H]2[C@@H](CCN2Cc2ccco2)O1.O=C(O)C(F)(F)F | 95.42% |
| CN(Cc1cccc(O)c1)CC1CCCN(CCc2ccc(Cl)cc2)C1 (stereo unspecified) | 2.569% |
| CNC(=O)[C@@H]1[C@@H](OC(=O)Nc2ccccc2)C(=O)N(C)C12CCNCC2 | 89.46% |
| CN1CCCC[C@@H]2[C@H]1[C@@H](c1ccccc1)CCN2C(=O)c1cnccn1 | 3.186% |
| Cc1ccc(OC2(C(=O)N(C)Cc3ccoc3)CCNCC2)cc1 | -12.66% |
| COCc1ncn2c1CN(C(=O)Nc1cccc(OC)c1)CC2 | 106.3% |
| CO[C@H]1CCN(S(=O)(=O)c2cn(C)cn2)[C@H]1Cc1ccncc1 | -4.113% |
| COc1ccc(-n2ncc(C(C)NC3CCSCC3)c2C)cc1 (stereo unspecified) | -4.294% |

— ChEMBL document CHEMBL3988442, “University of Dundee, Small-Polar-MMV Screening Library” (2021)
